Among the data in the OligoGym collection are sensor-assay potency score (higher = more potent) values, retold here.
Also: reference of the scale not given here.

One assay addresses ATP7B. Description: pooled miR-30 sensor sort-seq; sequence = guide strand. The settings on record: shRNA.
As to TCTCGTGGTCTGTCATAGCGTC, the sensor-assay potency score (higher = more potent) was -0.487. TGACTCGCCTCTCACCTTCTAC: the sensor-assay potency score (higher = more potent) is -1.09. Same read-out and setting: with TAGAGTCCAAGACAAAGCCCAT the figure was -1.12; with AATGCTAGCCACCACATCCAGC, -0.992.

The next assay concerns the target ATP8A2. The assay is described as above. As to conditions: shRNA.
For the sequence TAATACATATCTGTGTCCCAGT, the sensor-assay potency score (higher = more potent) was -0.374.

TTGTATAAGATGATGAACGTCA came in with a sensor-assay potency score (higher = more potent) of 2.4e-06.

As for TTAAAGTTCATGATATTGCATG, the sensor-assay potency score (higher = more potent) was -0.75.

Sequence TTGAGTATACTTCACAACCTCA came in with a sensor-assay potency score (higher = more potent) of -0.741. Sequence TTTGTCTCCTGTCAACACCCAT had a sensor-assay potency score (higher = more potent) of -1.17. On to TTGTGTTGAAGCCTTCGCCATT, for which the sensor-assay potency score (higher = more potent) was -1.44.
